Source: the supplement of paper PMC11732987, “Enantioselective OTUD7B fragment discovery through chemoproteomics screening and high-throughput optimisation” (Communications Chemistry, 2025)

Key:
Experiment in all cases: log2 ratio of Biotin-Ahx-Ub-VS probe labelling (fragment/DMSO); higher = less target engagement (more negative = stronger competition), active = hit call of the paper (q ≤ 0.05, log2 ratio ≤ -1)
Conditions in all cases: compound concentration: 200 uM; treatment time: 3 h
[1] = molecular target: T1, USP42 (UniProt Q9H9J4)
T1 sequence (whole entry): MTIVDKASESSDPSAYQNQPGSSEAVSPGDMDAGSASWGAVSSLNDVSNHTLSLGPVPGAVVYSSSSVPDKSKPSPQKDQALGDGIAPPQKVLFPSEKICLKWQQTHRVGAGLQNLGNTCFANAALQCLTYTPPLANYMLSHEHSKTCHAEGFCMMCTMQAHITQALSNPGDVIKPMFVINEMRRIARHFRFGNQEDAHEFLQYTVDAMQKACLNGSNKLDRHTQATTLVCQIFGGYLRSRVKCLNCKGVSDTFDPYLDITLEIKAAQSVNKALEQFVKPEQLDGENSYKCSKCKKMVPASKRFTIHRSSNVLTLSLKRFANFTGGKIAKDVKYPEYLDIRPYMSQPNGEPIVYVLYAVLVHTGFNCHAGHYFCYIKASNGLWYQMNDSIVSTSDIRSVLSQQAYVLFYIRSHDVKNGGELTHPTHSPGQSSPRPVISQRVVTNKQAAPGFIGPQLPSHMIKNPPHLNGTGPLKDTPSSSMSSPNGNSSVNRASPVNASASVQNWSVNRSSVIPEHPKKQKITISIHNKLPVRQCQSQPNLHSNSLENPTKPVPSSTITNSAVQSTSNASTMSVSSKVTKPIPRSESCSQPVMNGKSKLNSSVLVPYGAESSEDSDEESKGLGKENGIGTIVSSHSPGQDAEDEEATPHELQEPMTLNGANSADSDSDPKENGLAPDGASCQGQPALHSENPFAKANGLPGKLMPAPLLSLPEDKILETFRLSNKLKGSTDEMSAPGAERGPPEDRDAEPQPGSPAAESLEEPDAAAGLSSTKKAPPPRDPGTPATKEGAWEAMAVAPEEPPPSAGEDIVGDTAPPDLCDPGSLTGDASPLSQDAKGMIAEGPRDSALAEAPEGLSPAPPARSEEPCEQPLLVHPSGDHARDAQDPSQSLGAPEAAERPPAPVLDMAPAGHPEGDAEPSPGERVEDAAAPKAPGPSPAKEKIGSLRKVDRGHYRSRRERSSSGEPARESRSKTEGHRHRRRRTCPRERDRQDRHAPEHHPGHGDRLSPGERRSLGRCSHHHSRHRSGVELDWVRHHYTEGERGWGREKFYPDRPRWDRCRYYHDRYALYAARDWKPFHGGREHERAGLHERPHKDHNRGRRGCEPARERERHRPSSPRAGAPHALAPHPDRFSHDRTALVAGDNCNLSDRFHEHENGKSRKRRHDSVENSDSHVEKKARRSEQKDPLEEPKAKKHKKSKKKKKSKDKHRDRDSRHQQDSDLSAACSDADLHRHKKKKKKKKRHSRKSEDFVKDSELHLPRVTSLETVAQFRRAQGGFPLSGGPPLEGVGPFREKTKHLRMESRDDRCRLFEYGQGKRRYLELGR
How it was run: (§1)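 Labelled DUBs from HEK293T lysate were NeutrAvidin-enriched, digested with LysC and trypsin, and run by diaPASEF LC-MS/MS. Before that, each 495 µg sample in Tris/CHAPS/IGEPAL buffer with protease inhibitors was treated in triplicate with fragment at 200 µM or vehicle for 3 h, then with Biotin-Ahx-Ub-VS at 0.5 µM final for 1 h. Values are average log2 ratios of fragment over vehicle by unpaired t-test, based on global-median-normalised Spectronaut label-free quantities from proteins with ≥2 unique peptides.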

[2] = molecular target: USP46 (UniProt P62068)
Chain of USP46 (P62068 whole entry): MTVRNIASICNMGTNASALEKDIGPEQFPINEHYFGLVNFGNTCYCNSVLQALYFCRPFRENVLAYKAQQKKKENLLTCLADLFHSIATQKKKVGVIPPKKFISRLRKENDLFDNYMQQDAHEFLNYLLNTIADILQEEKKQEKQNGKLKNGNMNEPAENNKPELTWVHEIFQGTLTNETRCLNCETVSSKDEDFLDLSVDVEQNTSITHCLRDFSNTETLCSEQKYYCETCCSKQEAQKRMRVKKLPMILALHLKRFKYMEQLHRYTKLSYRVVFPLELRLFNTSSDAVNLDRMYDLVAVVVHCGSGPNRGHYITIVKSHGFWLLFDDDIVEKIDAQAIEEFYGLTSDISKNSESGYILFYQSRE
How it was run: as §1

[3] = molecular target: T2, USP47 (UniProt Q96K76)
T2 sequence (whole entry): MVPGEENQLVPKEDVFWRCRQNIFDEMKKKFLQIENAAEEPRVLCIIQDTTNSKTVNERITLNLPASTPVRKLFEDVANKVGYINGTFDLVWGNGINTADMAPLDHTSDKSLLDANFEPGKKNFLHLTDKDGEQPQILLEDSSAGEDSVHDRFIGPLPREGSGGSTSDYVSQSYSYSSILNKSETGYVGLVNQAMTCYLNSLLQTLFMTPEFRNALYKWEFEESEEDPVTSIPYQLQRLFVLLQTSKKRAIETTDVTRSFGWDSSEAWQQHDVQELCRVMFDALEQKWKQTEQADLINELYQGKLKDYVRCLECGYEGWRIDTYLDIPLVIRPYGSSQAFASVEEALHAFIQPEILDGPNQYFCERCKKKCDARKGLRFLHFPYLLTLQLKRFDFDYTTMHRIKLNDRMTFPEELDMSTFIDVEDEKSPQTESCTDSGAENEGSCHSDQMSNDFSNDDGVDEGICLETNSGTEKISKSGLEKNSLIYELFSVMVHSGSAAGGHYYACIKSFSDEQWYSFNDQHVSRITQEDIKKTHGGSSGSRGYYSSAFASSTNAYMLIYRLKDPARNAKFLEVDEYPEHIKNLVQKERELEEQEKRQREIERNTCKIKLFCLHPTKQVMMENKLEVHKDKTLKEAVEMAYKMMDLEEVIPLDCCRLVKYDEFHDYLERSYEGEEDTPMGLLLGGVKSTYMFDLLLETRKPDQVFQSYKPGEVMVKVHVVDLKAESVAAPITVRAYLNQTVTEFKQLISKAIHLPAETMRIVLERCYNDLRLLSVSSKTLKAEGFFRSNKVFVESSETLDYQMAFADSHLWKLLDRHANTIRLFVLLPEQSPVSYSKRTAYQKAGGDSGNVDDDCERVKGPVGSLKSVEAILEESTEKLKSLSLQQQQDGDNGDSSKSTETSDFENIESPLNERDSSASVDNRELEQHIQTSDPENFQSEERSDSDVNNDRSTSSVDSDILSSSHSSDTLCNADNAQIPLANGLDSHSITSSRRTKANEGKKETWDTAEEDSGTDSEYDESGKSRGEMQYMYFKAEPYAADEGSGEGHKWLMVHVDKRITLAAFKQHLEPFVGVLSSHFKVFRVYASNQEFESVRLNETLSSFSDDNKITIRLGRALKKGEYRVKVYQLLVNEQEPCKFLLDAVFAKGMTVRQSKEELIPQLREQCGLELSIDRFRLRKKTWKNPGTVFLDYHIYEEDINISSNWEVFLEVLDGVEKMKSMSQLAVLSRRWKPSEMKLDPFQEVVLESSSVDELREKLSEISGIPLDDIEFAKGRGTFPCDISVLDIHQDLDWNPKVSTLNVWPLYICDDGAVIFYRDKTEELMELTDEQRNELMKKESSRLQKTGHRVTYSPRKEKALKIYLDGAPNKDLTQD
How it was run: as §1

[4] = molecular target: T3, USP48 (UniProt Q86UV5)
T3 sequence (whole entry): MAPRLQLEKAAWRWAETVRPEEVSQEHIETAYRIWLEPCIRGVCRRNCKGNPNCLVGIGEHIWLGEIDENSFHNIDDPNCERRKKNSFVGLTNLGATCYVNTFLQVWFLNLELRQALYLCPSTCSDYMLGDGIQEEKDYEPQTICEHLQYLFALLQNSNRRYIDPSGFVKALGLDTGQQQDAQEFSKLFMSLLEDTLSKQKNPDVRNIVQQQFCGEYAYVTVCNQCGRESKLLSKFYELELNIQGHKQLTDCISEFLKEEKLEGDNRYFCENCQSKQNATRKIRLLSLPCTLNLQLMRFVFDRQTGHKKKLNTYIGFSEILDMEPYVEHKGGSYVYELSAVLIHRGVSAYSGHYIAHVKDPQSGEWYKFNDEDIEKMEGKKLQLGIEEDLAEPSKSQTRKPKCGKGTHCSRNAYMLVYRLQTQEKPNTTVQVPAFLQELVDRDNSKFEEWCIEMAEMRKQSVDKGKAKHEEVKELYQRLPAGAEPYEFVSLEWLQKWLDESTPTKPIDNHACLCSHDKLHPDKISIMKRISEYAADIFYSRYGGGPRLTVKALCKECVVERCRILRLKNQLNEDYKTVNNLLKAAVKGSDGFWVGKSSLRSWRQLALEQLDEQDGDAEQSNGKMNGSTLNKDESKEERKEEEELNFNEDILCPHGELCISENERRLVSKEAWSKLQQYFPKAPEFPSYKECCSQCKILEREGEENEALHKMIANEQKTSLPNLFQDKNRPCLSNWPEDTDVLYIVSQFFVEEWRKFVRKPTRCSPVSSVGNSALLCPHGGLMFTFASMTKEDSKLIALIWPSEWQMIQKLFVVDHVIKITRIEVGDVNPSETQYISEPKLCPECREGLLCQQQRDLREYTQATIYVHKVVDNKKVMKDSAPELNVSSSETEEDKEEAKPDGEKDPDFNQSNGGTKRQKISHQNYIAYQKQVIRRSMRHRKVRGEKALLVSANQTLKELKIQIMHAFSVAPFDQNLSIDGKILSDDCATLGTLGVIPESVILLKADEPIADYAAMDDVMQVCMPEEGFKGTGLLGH
How it was run: as §1

[5] = molecular target: T4, USP5 (UniProt P45974)
T4 sequence (whole entry): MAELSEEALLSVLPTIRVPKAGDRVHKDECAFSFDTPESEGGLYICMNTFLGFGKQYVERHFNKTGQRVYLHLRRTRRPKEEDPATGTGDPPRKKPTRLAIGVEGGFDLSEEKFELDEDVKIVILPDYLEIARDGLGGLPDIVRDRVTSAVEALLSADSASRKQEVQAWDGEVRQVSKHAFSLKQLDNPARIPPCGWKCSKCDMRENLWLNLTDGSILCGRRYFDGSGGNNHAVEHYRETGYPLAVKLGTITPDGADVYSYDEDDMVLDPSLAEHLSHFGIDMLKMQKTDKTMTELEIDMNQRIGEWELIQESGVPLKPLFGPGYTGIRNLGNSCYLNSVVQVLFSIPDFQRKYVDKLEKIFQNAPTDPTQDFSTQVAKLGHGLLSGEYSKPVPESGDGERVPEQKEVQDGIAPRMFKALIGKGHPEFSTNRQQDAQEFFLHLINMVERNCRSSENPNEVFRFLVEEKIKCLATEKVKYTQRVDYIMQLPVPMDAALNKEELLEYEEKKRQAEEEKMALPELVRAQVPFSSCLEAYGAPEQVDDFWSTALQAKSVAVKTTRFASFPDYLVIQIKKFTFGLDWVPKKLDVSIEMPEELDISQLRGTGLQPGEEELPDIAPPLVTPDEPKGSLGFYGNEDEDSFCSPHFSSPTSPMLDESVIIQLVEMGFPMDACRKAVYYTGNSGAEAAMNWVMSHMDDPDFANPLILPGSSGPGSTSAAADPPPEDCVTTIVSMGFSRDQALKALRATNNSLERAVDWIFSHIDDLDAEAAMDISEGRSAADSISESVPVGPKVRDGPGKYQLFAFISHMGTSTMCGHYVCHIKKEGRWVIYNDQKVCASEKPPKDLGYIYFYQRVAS
How it was run: as §1

[6] = molecular target: USP54 (UniProt Q70EL1)
Chain of USP54 (Q70EL1 whole entry): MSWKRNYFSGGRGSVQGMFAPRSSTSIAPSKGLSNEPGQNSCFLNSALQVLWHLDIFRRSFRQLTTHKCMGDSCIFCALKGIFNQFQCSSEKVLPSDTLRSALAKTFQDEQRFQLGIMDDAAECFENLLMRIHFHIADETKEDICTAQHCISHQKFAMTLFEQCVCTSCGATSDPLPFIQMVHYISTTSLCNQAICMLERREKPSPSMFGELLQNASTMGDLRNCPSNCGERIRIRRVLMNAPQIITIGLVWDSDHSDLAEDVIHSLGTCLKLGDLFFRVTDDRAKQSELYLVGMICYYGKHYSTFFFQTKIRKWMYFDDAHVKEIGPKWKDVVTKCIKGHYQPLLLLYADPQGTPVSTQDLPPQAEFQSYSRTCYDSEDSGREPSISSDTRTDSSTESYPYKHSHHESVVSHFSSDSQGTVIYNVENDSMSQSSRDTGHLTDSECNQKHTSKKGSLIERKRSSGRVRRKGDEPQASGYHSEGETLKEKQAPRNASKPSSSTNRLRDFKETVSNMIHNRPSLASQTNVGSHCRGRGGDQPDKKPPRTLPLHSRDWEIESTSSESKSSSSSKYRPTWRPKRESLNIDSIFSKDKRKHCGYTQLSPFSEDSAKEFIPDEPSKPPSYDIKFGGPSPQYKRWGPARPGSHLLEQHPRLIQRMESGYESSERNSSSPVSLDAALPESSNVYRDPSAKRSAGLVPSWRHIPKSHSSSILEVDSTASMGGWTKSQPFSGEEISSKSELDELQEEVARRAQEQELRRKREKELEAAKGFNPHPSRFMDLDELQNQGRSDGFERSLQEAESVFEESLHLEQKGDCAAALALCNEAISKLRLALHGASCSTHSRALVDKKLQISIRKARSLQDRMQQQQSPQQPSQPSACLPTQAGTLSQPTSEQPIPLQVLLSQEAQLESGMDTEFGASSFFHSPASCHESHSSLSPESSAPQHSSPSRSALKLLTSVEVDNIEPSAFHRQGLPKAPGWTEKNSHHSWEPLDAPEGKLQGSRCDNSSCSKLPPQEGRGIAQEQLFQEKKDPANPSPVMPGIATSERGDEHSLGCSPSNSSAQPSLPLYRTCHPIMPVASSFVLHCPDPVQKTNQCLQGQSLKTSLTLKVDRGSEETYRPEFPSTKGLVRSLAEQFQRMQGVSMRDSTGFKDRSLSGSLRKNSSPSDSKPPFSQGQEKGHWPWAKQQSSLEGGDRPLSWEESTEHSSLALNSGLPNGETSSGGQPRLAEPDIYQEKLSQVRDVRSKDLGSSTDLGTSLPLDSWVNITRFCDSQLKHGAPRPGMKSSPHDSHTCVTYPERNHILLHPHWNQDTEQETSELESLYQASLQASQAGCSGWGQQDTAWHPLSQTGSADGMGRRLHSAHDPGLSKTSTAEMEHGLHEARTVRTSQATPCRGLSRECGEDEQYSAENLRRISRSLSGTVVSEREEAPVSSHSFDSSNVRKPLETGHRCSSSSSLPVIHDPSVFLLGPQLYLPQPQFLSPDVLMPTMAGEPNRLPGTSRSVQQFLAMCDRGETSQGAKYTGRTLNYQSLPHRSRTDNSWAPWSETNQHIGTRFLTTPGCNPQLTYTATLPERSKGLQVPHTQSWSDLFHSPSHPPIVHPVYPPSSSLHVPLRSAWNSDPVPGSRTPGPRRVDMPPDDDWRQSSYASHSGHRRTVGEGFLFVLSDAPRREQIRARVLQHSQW
How it was run: as §1

[7] = molecular target: USP7 (UniProt Q93009)
Chain of USP7 (Q93009 whole entry, looked up): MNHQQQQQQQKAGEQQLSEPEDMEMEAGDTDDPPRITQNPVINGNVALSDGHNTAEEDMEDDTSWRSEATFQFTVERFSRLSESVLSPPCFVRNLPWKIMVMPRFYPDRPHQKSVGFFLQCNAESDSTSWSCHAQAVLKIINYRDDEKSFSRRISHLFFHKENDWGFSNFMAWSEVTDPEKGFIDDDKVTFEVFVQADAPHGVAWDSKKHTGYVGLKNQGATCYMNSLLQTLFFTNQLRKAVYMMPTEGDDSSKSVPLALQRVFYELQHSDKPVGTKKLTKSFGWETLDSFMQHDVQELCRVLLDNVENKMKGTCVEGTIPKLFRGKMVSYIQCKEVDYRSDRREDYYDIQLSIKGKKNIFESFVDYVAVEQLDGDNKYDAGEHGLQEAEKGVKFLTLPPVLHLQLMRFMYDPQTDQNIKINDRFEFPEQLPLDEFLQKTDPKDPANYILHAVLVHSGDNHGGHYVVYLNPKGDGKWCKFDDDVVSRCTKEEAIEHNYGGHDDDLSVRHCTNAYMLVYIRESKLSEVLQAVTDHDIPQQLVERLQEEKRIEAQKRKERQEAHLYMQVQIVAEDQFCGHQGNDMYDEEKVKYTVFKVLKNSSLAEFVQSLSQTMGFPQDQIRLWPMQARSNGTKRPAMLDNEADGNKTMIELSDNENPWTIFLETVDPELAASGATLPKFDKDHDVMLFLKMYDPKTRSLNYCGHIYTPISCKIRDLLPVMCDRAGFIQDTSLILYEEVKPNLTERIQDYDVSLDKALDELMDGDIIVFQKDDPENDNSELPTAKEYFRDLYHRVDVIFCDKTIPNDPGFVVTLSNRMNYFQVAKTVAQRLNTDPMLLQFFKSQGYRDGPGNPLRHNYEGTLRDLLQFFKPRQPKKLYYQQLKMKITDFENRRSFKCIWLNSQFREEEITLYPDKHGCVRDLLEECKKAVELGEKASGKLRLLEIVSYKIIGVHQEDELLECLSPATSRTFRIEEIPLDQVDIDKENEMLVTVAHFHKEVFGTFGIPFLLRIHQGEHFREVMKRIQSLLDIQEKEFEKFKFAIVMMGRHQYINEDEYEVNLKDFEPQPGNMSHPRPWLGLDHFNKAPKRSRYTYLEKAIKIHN
How it was run: as §1

[8] = molecular target: T5, USP8 (UniProt P40818)
T5 sequence (whole entry): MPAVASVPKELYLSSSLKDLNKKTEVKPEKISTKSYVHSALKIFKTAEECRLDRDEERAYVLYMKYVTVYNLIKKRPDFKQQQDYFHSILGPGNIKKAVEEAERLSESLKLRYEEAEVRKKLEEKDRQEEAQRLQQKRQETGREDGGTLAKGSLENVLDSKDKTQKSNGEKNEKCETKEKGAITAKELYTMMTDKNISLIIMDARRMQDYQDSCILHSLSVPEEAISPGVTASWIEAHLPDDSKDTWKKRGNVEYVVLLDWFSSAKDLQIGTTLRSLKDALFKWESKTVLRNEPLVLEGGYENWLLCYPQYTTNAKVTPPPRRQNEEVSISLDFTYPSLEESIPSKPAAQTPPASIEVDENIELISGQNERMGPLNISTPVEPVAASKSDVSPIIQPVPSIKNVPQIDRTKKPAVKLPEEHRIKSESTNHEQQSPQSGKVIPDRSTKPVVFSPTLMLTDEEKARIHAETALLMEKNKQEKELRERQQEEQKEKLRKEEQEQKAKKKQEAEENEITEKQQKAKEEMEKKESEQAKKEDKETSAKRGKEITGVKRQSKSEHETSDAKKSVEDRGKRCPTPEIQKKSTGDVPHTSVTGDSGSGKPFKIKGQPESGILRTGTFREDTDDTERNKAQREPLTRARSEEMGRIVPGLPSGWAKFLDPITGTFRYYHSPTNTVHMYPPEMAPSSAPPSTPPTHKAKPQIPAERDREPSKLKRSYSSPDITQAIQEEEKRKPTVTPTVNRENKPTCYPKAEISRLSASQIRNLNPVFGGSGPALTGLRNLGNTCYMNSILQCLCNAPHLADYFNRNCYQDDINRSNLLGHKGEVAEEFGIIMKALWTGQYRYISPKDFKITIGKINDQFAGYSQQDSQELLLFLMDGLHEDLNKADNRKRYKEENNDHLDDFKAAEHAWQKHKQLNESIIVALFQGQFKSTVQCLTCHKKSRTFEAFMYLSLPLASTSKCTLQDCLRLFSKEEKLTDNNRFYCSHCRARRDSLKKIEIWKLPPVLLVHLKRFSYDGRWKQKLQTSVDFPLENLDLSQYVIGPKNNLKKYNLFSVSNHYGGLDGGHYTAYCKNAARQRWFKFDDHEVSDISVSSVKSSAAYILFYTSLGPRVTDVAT
How it was run: as §1

Measured: log2 ratio of Biotin-Ahx-Ub-VS probe labelling

Cc1nc(CN2CCN(C(=O)CCl)CC2)cs1
inactive: [1] 0.251 | [2] -0.246 | [3] -0.236 | [4] -0.0313 | [5] -0.643 | [6] -0.00411 | [7] -0.473 | [8] -0.444
